The text below walks through data of PMC5540273 (PLoS ONE, 2017).
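Note: KINOMEscan kinase panel screen.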

One assay has as its system CAMK2G. The conditions noted are these: concentration: 1 μM, replicates: in singlicate; n = 1.
`Cc1ccc(NC(=O)Nc2ccc(Cl)c(C(F)(F)F)c2)cc1-c1ccc(C(=O)Nc2ccncc2)cc1` [GSK1398470]: the “%Inh” value is 25%.

`FC(F)(F)c1ccccc1-c1cc(-c2c[nH]nc2-c2ccccn2)ccn1` [GW679396]: the “%Inh” value is 29%.

For the compound `COC(=O)c1cccc(NC(=O)NC2CCN(c3ccnc(Nc4ccc(F)cc4)n3)C2)c1` (centres unmarked) [GSK1379725], the “%Inh” value was 0%.

In the case of `Fc1ccc(-c2nn3cccc(F)c3c2-c2ccncc2)cc1` [GW475620], the “%Inh” value came out at 14%.

On to `Cc1ccc(NC(=O)Nc2ccc(Cl)cc2)cc1-c1ccc(C(=O)Nc2ccncc2)cc1` [GSK1398472], for which the “%Inh” value was found to be 13%.

For `COC(=O)C(Cc1ccccc1)NC(=O)NC1CCN(c2ccnc(Nc3ccc(F)cc3)n2)C1` (centres unmarked) [GSK1379714], the “%Inh” value turned out to be 24%.

For the compound `COc1ccc(Nc2nccc(NCCNC(=O)Nc3cc(C)ccc3C)n2)cc1` [GSK1379899], the “%Inh” value worked out at 0%.

For `Fc1ccc(-c2nc3n(c2-c2ccncc2)CCS3)cc1` [GI98581], the “%Inh” value is listed as 14%.

With `CC(=O)c1cccc(NC(=O)NC2CCN(c3ccnc(Nc4ccc(F)cc4)n3)C2)c1` (centres unmarked) [GSK1379710], the “%Inh” value stood at 32%.

Take `Cc1ccc(-c2nc(Nc3ccncc3)c3ccccc3n2)s1` [GSK189015]: the “%Inh” value is 24%.

On to `O=c1cc(N2CCOCC2)nc2n(Cc3cccc(Cl)c3Cl)c3ccccc3n12` [GSK2299009], for which the “%Inh” value was found to be 33%.

`Cc1ccccc1Cn1ccn2c(=O)cc(N3CCOCC3)nc12` [GSK2269905]: the “%Inh” value stood at 47%.

In the case of `O=C(Nc1n[nH]c2nc(-c3cccs3)c(Br)cc12)C1CCCC1` [SB-743341], the “%Inh” value stood at 0%.

For the compound `Cn1cncc1-c1cc2c(Nc3ccc(OCc4ccccc4)cc3)ncnc2cn1` [GW281179], the “%Inh” value stood at 36%.

For `CNc1nc(-c2ccc3c(N)n[nH]c3c2)cc(N2C[C@@H](C(=O)NC3CCCCC3)OC[C@H]2C)n1` [GSK2375584], the “%Inh” value worked out at 34%.

Consider `COc1cccc(C2=C(Nc3cc(Cl)c(O)c(Cl)c3)C(=O)NC2=O)c1` [SB-390767], for which the “%Inh” value is listed as 0%.

Turning to `Cn1cnc2c(N)ncnc21` [SKF-97623], the “%Inh” value is listed as 0%.

For `O=c1cc(N2CCOCC2)nc2n(Cc3ccccc3F)ccn12` [GSK2297428], the “%Inh” value worked out at 15%.

In the case of `COc1ccc(-c2coc3ccc(-c4nnc(C)o4)cc23)cc1`, the “%Inh” value amounted to 0%.

Regarding `Cc1ccccc1-c1cc(-c2c[nH]nc2-c2ccccn2)ccn1` [GW680061], the “%Inh” value is reported as 11%.

Regarding `Nc1cccc(-c2ccc3c(N)n[nH]c3c2)n1` [GSK2192730], the “%Inh” value came to 31%.

With `CNC(=O)c1ccc(C)c(-n2c(C)cc(OCc3ccc(F)cc3F)c(Br)c2=O)c1`, the “%Inh” value is recorded as 0%.

Consider `O=C(Nc1n[nH]c2nc(-c3ccco3)c(Br)cc12)C1CCN(Cc2ccccc2)C1.O=C(O)[C@H](O)[C@@H](O)C(=O)O` (centres unmarked) [SB-742034], for which the “%Inh” value is 17%.

For the compound `NS(=O)(=O)c1cccc(N/C=C2\C(=O)Nc3ccc(S(=O)(=O)Cc4c(Cl)cccc4Cl)cc32)c1` [GSK398099], the “%Inh” value was 16%.

Turning to `c1ccc(-c2ccnc3[nH]ccc23)cc1` [SB-693578], the “%Inh” value is 21%.

Turning to `CNc1nc(-c2ccc3c(N)n[nH]c3c2)cc(N2C[C@@H](C(=O)Nc3ccccc3)CC[C@H]2C)n1` [GSK2298859], the “%Inh” value is listed as 21%.

As for `COC(=O)c1cccc(NC(=O)NC2CCN(c3ccnc(Nc4ccc(OC)cc4)n3)C2)c1` (centres unmarked) [GSK1379746], the “%Inh” value is 0%.

For the compound `COc1ccc(Nc2nccc(-c3ccc(NC(=O)c4cc5cc(F)ccc5[nH]4)cc3)n2)cc1` [GSK1229496], the “%Inh” value stood at 34%.

In the case of `Cl.Cl.Cl.N#Cc1ccc(CCNc2nccc(-c3cccc(CN4CCNCC4)c3)n2)cc1` [GSK2137462], the “%Inh” value came to 27%.

In the case of `O=C(Nc1n[nH]c2cc(-c3ccsc3)ccc12)C1CC1` [SB-732932], the “%Inh” value came to 15%.

Take `COc1ccc(Nc2nccc(N3CCC(NC(=O)c4cc5ccccc5s4)C3)n2)cc1` (centres unmarked) [GSK1379738]: the “%Inh” value came out at 11%.

Regarding `COc1ccc2cc(-c3nc(-c4ccccc4C(C)C)[nH]c3-c3ccncc3)ccc2c1` [SB-660566], the “%Inh” value is given as 4%.

In the case of `CC[C@@H]1CO[C@H](C(=O)Nc2ccccc2)CN1c1cc(-c2ccc3c(N)n[nH]c3c2)nc(NC)n1` [GSK2376236], the “%Inh” value came to 6%.

Regarding `Cc1ccc(NC(=O)c2ccc(Cl)cc2)cc1-c1ccc(C(=O)Nc2ccncc2)cc1` [GSK1398467], the “%Inh” value worked out at 12%.

`COc1cccc(NC(=O)Nc2ccc(C)c(-c3ccc(C(=O)Nc4ccncc4)cc3)c2)c1` [GSK1398474]: the “%Inh” value is 22%.

`COc1ccc(CSc2nnc(-c3ccc4c(c3)CCO4)o2)cc1`: the “%Inh” value was found to be 0%.

For `Cc1cccc2c(-c3ccncn3)c(-c3ccc(F)cc3)nn12` [GW515532], the “%Inh” value is reported as 0%.

In another assay the test system is CAMK4. The conditions noted are these: concentration: 1 μM, replicates: in singlicate; n = 1.
Consider `Cc1ccc(NC(=O)Nc2ccc(Cl)c(C(F)(F)F)c2)cc1-c1ccc(C(=O)Nc2ccncc2)cc1` [GSK1398470], for which the “%Inh” value worked out at 0%.

With `FC(F)(F)c1ccccc1-c1cc(-c2c[nH]nc2-c2ccccn2)ccn1` [GW679396], the “%Inh” value was 0%.

In the case of `COC(=O)c1cccc(NC(=O)NC2CCN(c3ccnc(Nc4ccc(F)cc4)n3)C2)c1` (centres unmarked) [GSK1379725], the “%Inh” value was found to be 0%.

With `Fc1ccc(-c2nn3cccc(F)c3c2-c2ccncc2)cc1` [GW475620], the “%Inh” value is given as 19%.

For the compound `Cc1ccc(NC(=O)Nc2ccc(Cl)cc2)cc1-c1ccc(C(=O)Nc2ccncc2)cc1` [GSK1398472], the “%Inh” value is listed as 0%.

For the compound `COC(=O)C(Cc1ccccc1)NC(=O)NC1CCN(c2ccnc(Nc3ccc(F)cc3)n2)C1` (centres unmarked) [GSK1379714], the “%Inh” value worked out at 9%.

Turning to `COc1ccc(Nc2nccc(NCCNC(=O)Nc3cc(C)ccc3C)n2)cc1` [GSK1379899], the “%Inh” value is 0%.

As for `Fc1ccc(-c2nc3n(c2-c2ccncc2)CCS3)cc1` [GI98581], the “%Inh” value was 0%.

As to `CC(=O)c1cccc(NC(=O)NC2CCN(c3ccnc(Nc4ccc(F)cc4)n3)C2)c1` (centres unmarked) [GSK1379710], the “%Inh” value was found to be 0%.

Take `Cc1ccc(-c2nc(Nc3ccncc3)c3ccccc3n2)s1` [GSK189015]: the “%Inh” value is 26%.

In the case of `O=c1cc(N2CCOCC2)nc2n(Cc3cccc(Cl)c3Cl)c3ccccc3n12` [GSK2299009], the “%Inh” value was 9%.

On to `Cc1ccccc1Cn1ccn2c(=O)cc(N3CCOCC3)nc12` [GSK2269905], for which the “%Inh” value is given as 0%.

As for `O=C(Nc1n[nH]c2nc(-c3cccs3)c(Br)cc12)C1CCCC1` [SB-743341], the “%Inh” value stood at 0%.

Consider `Cn1cncc1-c1cc2c(Nc3ccc(OCc4ccccc4)cc3)ncnc2cn1` [GW281179], for which the “%Inh” value is on record as 0%.

With `CNc1nc(-c2ccc3c(N)n[nH]c3c2)cc(N2C[C@@H](C(=O)NC3CCCCC3)OC[C@H]2C)n1` [GSK2375584], the “%Inh” value is 0%.

Turning to `COc1cccc(C2=C(Nc3cc(Cl)c(O)c(Cl)c3)C(=O)NC2=O)c1` [SB-390767], the “%Inh” value is 0%.

Turning to `Cn1cnc2c(N)ncnc21` [SKF-97623], the “%Inh” value came to 7%.

As for `O=c1cc(N2CCOCC2)nc2n(Cc3ccccc3F)ccn12` [GSK2297428], the “%Inh” value turned out to be 0%.

As for `COc1ccc(-c2coc3ccc(-c4nnc(C)o4)cc23)cc1`, the “%Inh” value came out at 13%.

Consider `Cc1ccccc1-c1cc(-c2c[nH]nc2-c2ccccn2)ccn1` [GW680061], for which the “%Inh” value was determined as 0%.

Consider `Nc1cccc(-c2ccc3c(N)n[nH]c3c2)n1` [GSK2192730], for which the “%Inh” value was determined as 0%.

On to `CNC(=O)c1ccc(C)c(-n2c(C)cc(OCc3ccc(F)cc3F)c(Br)c2=O)c1`, for which the “%Inh” value turned out to be 0%.

In the case of `O=C(Nc1n[nH]c2nc(-c3ccco3)c(Br)cc12)C1CCN(Cc2ccccc2)C1.O=C(O)[C@H](O)[C@@H](O)C(=O)O` (centres unmarked) [SB-742034], the “%Inh” value came to 0%.

With `NS(=O)(=O)c1cccc(N/C=C2\C(=O)Nc3ccc(S(=O)(=O)Cc4c(Cl)cccc4Cl)cc32)c1` [GSK398099], the “%Inh” value came out at 0%.

For `c1ccc(-c2ccnc3[nH]ccc23)cc1` [SB-693578], the “%Inh” value amounted to 0%.

As for `CNc1nc(-c2ccc3c(N)n[nH]c3c2)cc(N2C[C@@H](C(=O)Nc3ccccc3)CC[C@H]2C)n1` [GSK2298859], the “%Inh” value turned out to be 0%.

`COC(=O)c1cccc(NC(=O)NC2CCN(c3ccnc(Nc4ccc(OC)cc4)n3)C2)c1` (centres unmarked) [GSK1379746]: the “%Inh” value is 0%.

As to `COc1ccc(Nc2nccc(-c3ccc(NC(=O)c4cc5cc(F)ccc5[nH]4)cc3)n2)cc1` [GSK1229496], the “%Inh” value amounted to 0%.

Turning to `Cl.Cl.Cl.N#Cc1ccc(CCNc2nccc(-c3cccc(CN4CCNCC4)c3)n2)cc1` [GSK2137462], the “%Inh” value is 1%.

In the case of `O=C(Nc1n[nH]c2cc(-c3ccsc3)ccc12)C1CC1` [SB-732932], the “%Inh” value is reported as 0%.

Consider `COc1ccc(Nc2nccc(N3CCC(NC(=O)c4cc5ccccc5s4)C3)n2)cc1` (centres unmarked) [GSK1379738], for which the “%Inh” value is listed as 0%.

On to `COc1ccc2cc(-c3nc(-c4ccccc4C(C)C)[nH]c3-c3ccncc3)ccc2c1` [SB-660566], for which the “%Inh” value came to 7%.

Consider `CC[C@@H]1CO[C@H](C(=O)Nc2ccccc2)CN1c1cc(-c2ccc3c(N)n[nH]c3c2)nc(NC)n1` [GSK2376236], for which the “%Inh” value was found to be 0%.

`Cc1ccc(NC(=O)c2ccc(Cl)cc2)cc1-c1ccc(C(=O)Nc2ccncc2)cc1` [GSK1398467]: the “%Inh” value was determined as 0%.

Consider `COc1cccc(NC(=O)Nc2ccc(C)c(-c3ccc(C(=O)Nc4ccncc4)cc3)c2)c1` [GSK1398474], for which the “%Inh” value came out at 10%.

For `COc1ccc(CSc2nnc(-c3ccc4c(c3)CCO4)o2)cc1`, the “%Inh” value was 0%.

As to `Cc1cccc2c(-c3ccncn3)c(-c3ccc(F)cc3)nn12` [GW515532], the “%Inh” value amounted to 0%.
